This is part of a sample that, as a whole, favours compounds with a hit. Of some 83,000 tested, about 20% had one in any assay.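 Compound tested at a single concentration for 48 hours in 96-well plates; a percent growth value below 10 was scored as active.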 Calls of active or inactive are those of the source.

What all share (test): NCI-60 one-dose screen, 48 h (100 = growth as untreated, 0 = no growth, -100 = all killed)
Holding throughout (conditions): 10 µM unless noted

Experiment [1] deals with NCI-H23 lung.
For experiment [2], the system named is NCI-H226 lung.
The subject of experiment [3] is NCI-H322M lung.
The test system of experiment [4] is HOP-62 NSCLC.
The test system of experiment [5] is NCI-H460 lung.
Experiment [6] relates to HOP-92 NSCLC.
In experiment [7] the test system is NCI-H522 lung.
The test system of experiment [8] is A549/ATCC NSCLC.
Experiment [9] has as its system 786-0 renal.
Experiment [10] deals with COLO 205 colon.

With `CC/C=C\C[C@H](O)C/C=C1/C(=O)C=C[C@@]1(C)C/C=C\CCCC(=O)OC`, the growth was 87.2% (inactive) in [1]; 121% (inactive) in [2]; 106% (inactive) in [3]; 104% (inactive) in experiment [4]; 110% (inactive) in [5]; 99.6% (inactive) in [6]. For the same compound, the growth in [7] is 81.2% (inactive); in [8], 88.6% (inactive); in experiment [9] it was 100% (inactive); in experiment [10], 113% (inactive).

As for `Cn1cc(-c2nonc2-c2c[nH]c3ccccc23)c2cccnc21`, the growth in experiment [1] is 54.4% (inactive); in experiment [2], 30.2% (inactive); in [3] it was 88.6% (inactive); in [4], 36.5% (inactive); in experiment [5] it was 21.6% (inactive); in experiment [6] it was 62.2% (inactive). Besides, the growth in experiment [7] is 18.4% (inactive); in experiment [8], 36.2% (inactive); in experiment [9], 65.8% (inactive); in experiment [10], 37.6% (inactive).

On to `Cn1ccnc1C(=O)/C=C/c1ccccc1`, for which the growth was 33.1% (inactive) in experiment [1]; 50.7% (inactive) in experiment [2]; 10.4% (inactive) in [3]; -54.9% (active) in experiment [4]; -17.9% (active) in experiment [5]; -9.57% (active) in experiment [6]. Besides, the growth was -67.4% (active) in [7], 33.7% (inactive) in experiment [8], -35.6% (active) in experiment [9] and 23% (inactive) in [10].

On to `COc1ccc(Nc2cc(C)nc(N3CCN(c4ccnc5cc(Cl)ccc45)CC3)n2)cc1`, for which the growth in experiment [1] is 41.2% (inactive); in experiment [2], 60.6% (inactive); in experiment [3] it was 26.9% (inactive); in [4], 36.7% (inactive); in experiment [5] it was 18.5% (inactive); in experiment [6] it was 25.3% (inactive). For the same compound, the growth in [7] is 38% (inactive); in experiment [8] it was 26.3% (inactive); in [9] it was 29.1% (inactive); in experiment [10], 8.4% (active).

Turning to `COc1cc(-c2nc3ccccc3[nH]2)ccc1OCC(=O)N=Nc1c(O)[nH]c2ccc(Cl)cc12`, the growth in experiment [1] was -42.4% (active); in [2], 103% (inactive); in [3] it was -7.85% (active); in experiment [4], -61.5% (active); in experiment [5], -75.8% (active); in experiment [6], -36.2% (active). Further, the growth is -43.4% (active) in experiment [7], 35.6% (inactive) in experiment [8], -79.9% (active) in experiment [9] and -48.5% (active) in [10].

For `COC(=O)c1ccc(NC(=O)c2ccc(-c3cccc([N+](=O)[O-])c3)o2)cc1`, the growth in [1] was 87.3% (inactive); in [2], 73.9% (inactive); in [3], 94.3% (inactive); in [4], 107% (inactive); in experiment [5], 101% (inactive); in experiment [6] it was 94.6% (inactive). In addition, the growth was 94.2% (inactive) in [7], 108% (inactive) in experiment [8], 103% (inactive) in [9] and 108% (inactive) in [10].

With `CC(=O)c1cc2c(N)c(C(=O)Nc3cccc4ccccc34)sc2nc1C`, the growth in experiment [1] is 34.6% (inactive); in [2], 81.3% (inactive); in experiment [3] it was 45.4% (inactive); in experiment [4], 38.9% (inactive); in experiment [5], 7.21% (active); in experiment [6], 61.6% (inactive). The growth in [7] was 13% (inactive); in [8], 22% (inactive); in experiment [9] it was 31.6% (inactive); in experiment [10] it was -27% (active).

On to `Cc1oc(-c2ccc(Cl)cc2Cl)cc1C(=O)Nc1nccs1`, for which the growth was 87.4% (inactive) in [1]; 62.6% (inactive) in [2]; 91.1% (inactive) in [3]; 85.4% (inactive) in [4]; 60.7% (inactive) in experiment [5]; 110% (inactive) in [6]. The growth in experiment [7] was 89.7% (inactive); in [8], 51.8% (inactive); in [9] it was 90.7% (inactive); in experiment [10], 87.9% (inactive).

Regarding `COc1ccc(O)c(N=Nc2nccs2)c1`, the growth in [1] is 87.9% (inactive); in experiment [2] it was 92.2% (inactive); in experiment [3] it was 91.4% (inactive); in [4] it was 94.2% (inactive); in [5], 101% (inactive); in experiment [6], 49.4% (inactive). Further, the growth in experiment [7] was 88.2% (inactive); in experiment [8], 91.1% (inactive); in [9], 70.6% (inactive); in experiment [10], 94.8% (inactive).

Consider `Cc1ccc(OC(=O)c2ccc(Cl)cc2)cc1`, for which the growth in experiment [1] was 99.2% (inactive); in experiment [2] it was 97.3% (inactive); in experiment [3], 98.2% (inactive); in experiment [4] it was 84.5% (inactive); in experiment [5] it was 111% (inactive); in experiment [6], 100% (inactive). Moreover, the growth is 76.1% (inactive) in [7], 98.4% (inactive) in [8], 90.2% (inactive) in experiment [9] and 112% (inactive) in experiment [10].

`CC[C@@H](C(=O)[C@@H](C)[C@@H](O)[C@H](C)[C@@H]1O[C@@H]([C@@H](CC)C(=O)O)CC[C@@H]1C)[C@H]1OC2(C=C[C@@H](O)[C@]3(CC[C@@](C)([C@H]4CC[C@](O)(CC)[C@H](C)O4)O3)O2)[C@H](C)C[C@@H]1C` (stereo not given in full): the growth in experiment [1] was 4.65% (active); in [2], 14.1% (inactive); in experiment [3], 24.2% (inactive); in experiment [4], 39.3% (inactive); in [5] it was 10% (inactive); in experiment [6] it was -14.8% (active). Further, the growth is -54.6% (active) in experiment [7], 11.9% (inactive) in experiment [8], 3.62% (active) in experiment [9] and 17.1% (inactive) in experiment [10].

Take `COc1ccc(-n2nc(C)c3c(Nc4ccc(NC(=O)Nc5ccc(Cl)c(C(F)(F)F)c5)cc4)ncnc32)cc1`: the growth in [1] is -7.74% (active); in experiment [2], 10.7% (inactive); in experiment [3], 9.35% (active); in [4], -15.3% (active); in experiment [5], 0.651% (active); in [6] it was -18.9% (active). Moreover, the growth is -18.4% (active) in [7], 6.97% (active) in experiment [8], -25.5% (active) in experiment [9] and -23.6% (active) in experiment [10].

On to `COC(=O)[C@]12CCC(C)(C)C[C@H]1[C@H]1C(=O)C[C@@H]3[C@@]4(C)c5c([nH]c6ccccc6c5=O)C(C)(C)[C@@H]4CC[C@@]3(C)[C@]1(C)CC2`, for which the growth in [1] is 65.8% (inactive); in experiment [2] it was 65.7% (inactive); in [3] it was 90.4% (inactive); in experiment [4], 85.5% (inactive); in [5], 66.8% (inactive); in experiment [6] it was 85.8% (inactive). Further, the growth in experiment [7] was 45.1% (inactive); in [8], 34.8% (inactive); in experiment [9], 86.3% (inactive); in experiment [10], 77.5% (inactive).

For `Cn1cc(C(=O)c2nc(-c3c[nH]c4ccccc34)no2)c2ccccc21`, the growth in experiment [1] was 65.6% (inactive); in experiment [2], 57.3% (inactive); in [3], 68.2% (inactive); in experiment [4] it was 78.9% (inactive); in [5], 35.2% (inactive); in [6] it was 63.8% (inactive). Moreover, the growth in experiment [7] was 56.5% (inactive); in experiment [8], 73.7% (inactive); in [9], 98.4% (inactive); in experiment [10], 56% (inactive).

Take `COc1cc(CNc2oc(-c3ccccc3)c(-c3ccccc3)c2C#N)cc(CN2CCN(C)CC2)c1O`: the growth is 73.1% (inactive) in [1]; 88% (inactive) in [2]; 89.2% (inactive) in experiment [3]; 79.2% (inactive) in experiment [4]; 33.4% (inactive) in experiment [5]; 43.9% (inactive) in experiment [6]. The growth in experiment [7] is 71.5% (inactive); in experiment [8] it was 56.8% (inactive); in experiment [9], 67.2% (inactive); in [10], 54.3% (inactive).

For the compound `C=C1C(=O)O[C@H]2[C@H]1CC/C(COC(=O)c1cc3cc(OC)ccc3[nH]1)=C\CC[C@@]1(C)O[C@@H]21`, the growth in experiment [1] was -72.6% (active); in [2], -68.3% (active); in experiment [3], -50.8% (active); in experiment [4] it was -68.9% (active); in [5] it was -37% (active); in experiment [6], -62.7% (active). Further, the growth in [7] is -91.4% (active); in experiment [8], -73.9% (active); in experiment [9], -87.6% (active); in experiment [10] it was -71.3% (active).

`CCOc1ccc(-n2nc(C(=O)Nc3ccccc3)nc2-c2cc(OC)c(OC)c(OC)c2)cc1`: the growth in experiment [1] was 66.6% (inactive); in experiment [2] it was 80% (inactive); in experiment [3] it was 67.6% (inactive); in experiment [4] it was 55.7% (inactive); in experiment [5], 27.9% (inactive); in [6] it was 46% (inactive). Besides, the growth is 22.8% (inactive) in experiment [7], 41.4% (inactive) in experiment [8], 69.4% (inactive) in [9] and 22.1% (inactive) in experiment [10].

The values are drawn from PubChem BioAssay (NCI).
